# Screening data (PubChem BioAssay)
# USP28 inh: inhibitors of human USP28 deubiquitinase; Ubiquitin carboxyl-terminal hydrolase 28 (Homo sapiens), Q96RU2; purified USP28, Ub-rhodamine cleavage fluorescence, 30 min; inhibition, % at 25 µM; actives 3% (n = 47,000); AID 1645857, 2021
# OTUD3 block: inhibitors of human OTUD3 deubiquitinase | OTU domain-containing protein 3 (Homo sapiens), Q5T2D3 | purified OTUD3, Ub-rhodamine fluorescence, 2 h | inhibition, % at 25 µM | actives 0.7% (n = 47,000)
# Target sequence (Q5T2D3 whole entry, looked up, the tested form may be a part): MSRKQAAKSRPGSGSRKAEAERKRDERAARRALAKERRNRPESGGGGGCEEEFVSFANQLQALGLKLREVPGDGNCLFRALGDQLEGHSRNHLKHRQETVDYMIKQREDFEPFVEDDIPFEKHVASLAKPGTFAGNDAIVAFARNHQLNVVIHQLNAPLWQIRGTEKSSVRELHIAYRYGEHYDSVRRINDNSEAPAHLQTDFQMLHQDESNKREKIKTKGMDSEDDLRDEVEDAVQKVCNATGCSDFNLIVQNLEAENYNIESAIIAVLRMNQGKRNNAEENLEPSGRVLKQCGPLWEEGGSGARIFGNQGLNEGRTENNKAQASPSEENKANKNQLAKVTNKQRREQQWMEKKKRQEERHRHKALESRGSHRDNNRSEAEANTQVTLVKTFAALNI
# Numbers stand for hits; - = inactive; . = no result given. An excerpt weighted towards active compounds, which were near 3.3% of everything screened. Cut-off read from the data, not from the text of the source: active = inhibition above about 30%; inactive = the rest.
SMILES,USP28 inh,OTUD3 block
O=c1c2ccc(F)cc2ncn1Cc1csc(-c2ccccc2)n1,47,-
Cc1ccc(C)c(NC(=O)c2cc(-c3cccnc3)n[nH]2)c1,-,-
O=C(NCc1ccccc1F)c1csc(-c2ccc(N3CCOCC3)nc2)n1,-,-
Cc1noc2nc(C)n(CC(=O)NCc3ccccc3)c(=O)c12,-,-
Cc1ccc(Cn2nnc(-c3ccccc3Cl)n2)cc1,64,-
CN1CCCN(C(=O)COc2ccccc2)c2nc3ccccc3nc21,-,-
Cc1cc(NC(=O)c2cc(-c3ccccn3)n[nH]2)ccc1Br,-,-
CCCCCCCCCCCC1=C(O)C(=O)C=C(O)C1=O,98.5,94.3
Cc1ccc(C(=O)NCc2nc(-c3ccc(-c4nc(C)no4)cc3)no2)cc1,-,-
COc1ccc(/C(C#N)=C\c2ccc3c(c2)OCO3)cc1,33,-
COc1ccc(C2CCCCCN2S(=O)(=O)c2cccc(C#N)c2)cc1 (configuration not stated),-,-
COc1ccccc1OCc1nnc(SCC(=O)c2ccc(F)cc2)n1C,-,-
CCOCc1nc(-c2cccc(-c3ccn[nH]3)c2)no1,-,-
O=C(c1cccc(F)c1)N1CCN(Cc2nnnn2-c2ccc(F)cc2)CC1,-,-
N#Cc1ccccc1Sc1ccccc1C(=O)Nc1cc(Cl)ccc1-n1cncn1,-,-
O=C(NCc1ccc(Cl)cc1)c1cccc(N2C(=O)CCS2(=O)=O)c1,-,-
Cc1ccc(S(=O)(=O)Nc2ccc(S(=O)(=O)Nc3ccc(F)cc3)cc2)cc1,-,-
CC(C)N1CCc2c(sc(NC(=O)CSc3ccc(Cl)cc3)c2C(N)=O)C1,-,-
C=Cc1ccc(Cn2c(C(=O)O)c(CNC(C)CCc3ccccc3)c3ccccc32)cc1 (configuration not stated),-,-
COc1cc(Cl)c(NC(=O)C2Cc3ccccc3N2C(=O)c2ccccc2)c(OC)c1 (configuration not stated),-,-
Cc1ccc(Cn2c(/C=C/c3ccc(F)cc3)nc3ccccc32)cc1,35.1,-
COCCCN1CCS(=O)(=O)c2c(Cl)c(F)nc(Oc3ccccc3)c21,-,-
COc1ccc(CC(=O)N2CCC(c3nc4ccccc4cc3C(N)=O)CC2)cc1,-,-
NC(=O)c1cccc(NC(=O)c2cc(Cl)c3c(c2)OCO3)c1,48,-
O=C(Nc1ccc2c(c1)OCCO2)c1cccc2nc3ccccc3nc12,-,31.1
SMILES,USP28 inh,OTUD3 block
O=C(COC(=O)c1ccccc1O)Nc1ccc2[nH]c(=O)[nH]c2c1,-,-
O=C(NC1CCc2ccccc21)C(c1ccccc1)c1ccccc1 (configuration not stated),-,-
COc1cccc(NC(=O)N2CCN(C3=CC4=NC(C)CN4C=N3)CC2)c1 (configuration not stated),-,-
Cc1cccc(-c2noc(CCn3c(=O)[nH]c4ccccc4c3=O)n2)c1,30,-
O=c1c(-c2nc(C3CC3)no2)cccn1Cc1noc(-c2ccccc2F)n1,-,-
Cc1ccc(NC(=O)c2cn(Cc3ccccc3)nc2-c2cccnc2)cc1,32,-
COc1cc(OC)c2c(c1)C(=O)C1=C(COC(C)(O)C1)C2=O (configuration not stated),37,-
Cc1ccc(S(=O)(=O)Nc2ccccc2C(=O)Nc2nc3ccc(Br)cc3s2)cc1,77.2,84.0
Cc1nc(-c2ccc(NC(=O)N3CCC(Cc4ccccc4)CC3)cc2)no1,39,-
Cc1cc(C)n(-c2cccc(C(=O)Nc3ccc4c(c3)CCN4S(C)(=O)=O)c2)n1,80,-
O=C(Nc1ncc2c(n1)CC(c1ccco1)CC2=O)c1ccco1 (configuration not stated),-,-
CCc1nc(Nc2ccc3c(c2)SC2=NCCN23)c2oc3ccccc3c2n1,63,-
Cn1ncc2c(=O)n(Cc3cccc(Cl)c3)cnc21,65,-
Cn1nc(C(=O)NCc2ccco2)c2c1-c1ccsc1CC2,-,-
CC1Oc2ccccc2C(=O)N(CC(=O)c2ccc3c(c2)OCCO3)C1=O (configuration not stated),31,-
Cc1ccc(S(=O)(=O)N2CCOCC2)cc1-c1nnc(-c2ccc(F)cc2)o1,-,-
CCn1c(Cn2cccn2)nc2cc(NC(=O)c3ccc(F)cc3)ccc21,53,-
Cc1c(C(=O)NCc2cccc(F)c2)sc2ncnc(N3CCCC3)c12,-,-
COc1cccc(C(=O)[C@H]2[C@]3(C(=O)Nc4ccccc43)[C@@H]3CCCN3[C@@]23C(=O)Nc2ccccc23)c1,-,-
COc1cc2c(cc1OC)CC(=O)N(Cc1c(F)cccc1Cl)C=C2,-,-
O=S(=O)(Nc1cccc(-c2nnc(Cc3ccc4c(c3)OCO4)o2)c1)c1ccccc1,32,-
Cc1ccc(C(=O)Nc2c(-c3ccc4c(c3)OCO4)c(=O)c3ccccc3n2C)cc1,45.6,-
CN1CCN(c2ncnc3c2oc2ccc(Cl)cc23)CC1,-,88.4
Nc1c(-c2ccc(Cl)cc2)cnc2nc(Sc3ncc(C(F)(F)F)cc3Cl)nn12,-,30
COc1ccc2c(c1)c(N1CCCC1=O)c(C(=O)NCc1cccc(OC)c1OC)n2C,57,-
SMILES,USP28 inh,OTUD3 block
COc1ccc2[nH]c(C(=O)NC3CCN(Cc4ccccc4)CC3)c(C)c2c1,-,-
COc1ccc(CNC(=O)c2ncoc2-c2ccc(OC)cc2)cc1,-,-
Cc1cc(C)n2ncc(C(=O)NC(C)CCc3ccccc3)c2n1 (configuration not stated),-,-
CCC(C(=O)Nc1ccccc1)n1cnc2nc(N3CCCCC3)ncc2c1=O (configuration not stated),-,-
Cc1ccc(C(=O)Nc2cc3c4c(c2)CC(=O)N4CCC3)cc1C,72,-
COc1ccc(-c2nc(C)c(C(=O)NCCc3ccc(S(N)(=O)=O)cc3)s2)cc1,-,-
Cc1nc(NCCc2ccc(S(N)(=O)=O)cc2)c2oc3ccccc3c2n1,-,-
Cc1csc2nc(CNc3ccc(C(F)(F)F)cc3)cc(=O)n12,.,-
Cc1ccc(NC(=O)Cc2n[nH]c(Cc3ccc(F)cc3)n2)c(F)c1,-,-
COc1cc(OC)nc(Oc2cccc(C(=O)NC(C)(C)C)c2)n1,-,-
Cn1c2ccccc2c(=O)c2c(=O)n(Cc3ccccc3)c(-c3ccco3)nc21,44,-
CC(=O)c1cccc(NC(=O)Nc2ccc(CCc3nc4ccccc4n3C)cc2)c1,-,-
COc1ccccc1NC(=O)Cn1cc(C(=O)c2ccc(C)cc2)c(=O)c2ccccc21,-,-
O=[N+]([O-])c1cc(S(=O)(=O)N2CCCCC2)ccc1Oc1cccc(F)c1,-,-
COc1ccc(Cl)cc1NC(=O)C1[C@@H]2C(=O)N(Cc3ccc4c(c3)OCO4)C(=O)[C@@H]2[C@H]2c3ccccc3C=CN12 (some centres not stated),45.2,-
O=C1NCC2(C/C=C/CCOc3ccccc31)CCN(C(=O)c1ccnc(N3CCCC3)c1)CC2,72,42
Cc1ccc(-c2nnc(-c3ccccc3)o2)cc1S(=O)(=O)N1CCOCC1,-,-
CN(C)C(=O)c1ccc(OC2CCN(C(=O)c3ccc(F)cc3)CC2)nc1,-,-
Cc1ccc(C)c(OCCCn2c(CCNC(=O)C3CCCCC3)nc3ccccc32)c1,-,-
COc1ccc(-c2c(NC(=O)c3cc(F)cc(F)c3)n[nH]c2C)cc1OC,-,-
